Data on three compounds can be found in PubChem BioAssay (EPA / NIEHS).

Broadly, the AC50 is the concentration giving half of the maximal activity seen.

Active and inactive are the calls of the source. Rule for the calls: active = hit-call score of the fitted dose curve at least 0.9, where 1 is the maximum; inactive = score below 0.9.

Common to all, as to conditions: mRNA level, 48 h; actives raise or lower the signal
Read-out in test [1]: ABC Transporter (ABCC3), ABCC3 (gene 8714)
As to the kind of experiment: LTEA_HepaRG_ABCC3: Life Technologies and Expression Analysis (LTEA) Assay for ABC Transporter (ABCC3) using HepaRG (AID 2283462). The method, boiled down:
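Transcript level by TaqMan qRT-PCR, normalised to three housekeeping genes, fitted in both directions relative to vehicle. Chemicals tested in duplicate at eight half-log concentrations up to 100 uM for 48 h on HepaRG cells (0.5% DMSO).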

Read-out in test [2]: ABC Transporter (ABCB11), ABCB11 (gene 8647)
As to the kind of experiment: LTEA_HepaRG_ABCB11: Life Technologies and Expression Analysis (LTEA) Assay for ABC Transporter (ABCB11) using HepaRG (AID 2283463). The method, boiled down: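 ABCB11 transcript levels are read by Fluidigm TaqMan qRT-PCR after 48 h chemical treatment of human HepaRG cells. Concentrations span 100 uM downward in half-log steps with 0.5% DMSO; gain or loss is fitted against DMSO controls.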

Read-out in test [3]: ABC Transporter (ABCC2), ABCC2 (gene 1244)
As to the kind of experiment: LTEA_HepaRG_ABCC2: Life Technologies and Expression Analysis (LTEA) Assay for ABC Transporter (ABCC2) using HepaRG (AID 2283464). In short, it runs like this: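 Endpoint is ABCC2 transcript level from qRT-PCR, normalized to three housekeeping genes and fitted bidirectionally relative to DMSO. Human HepaRG cells received test chemical for 48 h at up to 100 uM (8 points, half-log steps, 0.5% DMSO), duplicate wells.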

Read-out in test [4]: Broad substrate specificity ATP-binding cassette transporter ABCG2 (Homo sapiens) (UniProt Q9UNQ0)
As to the kind of experiment: LTEA_HepaRG_ABCG2: Life Technologies and Expression Analysis (LTEA) Assay for ABC Transporter (ABCG2) using HepaRG (AID 2283465). In short, it runs like this:
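Read-out is ABCG2 mRNA induction or loss quantified by qRT-PCR after 48 h chemical treatment of human HepaRG cells, normalized to three housekeeping genes. Concentrations reached 100 uM top in half-log steps; fitting was bidirectional against 0.5% DMSO.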

Read-out in test [5]: ATP-citrate lyase (ACLY), ACLY (gene 47)
As to the kind of experiment: LTEA_HepaRG_ACLY: Life Technologies and Expression Analysis (LTEA) Assay for ATP-citrate lyase (ACLY) using HepaRG (AID 2283466). The method, boiled down: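 HepaRG, 48 h exposure, 8-pt half-log dilutions (top 100 uM), 0.5% DMSO. Readout: ACLY mRNA, TaqMan qRT-PCR, housekeeping-normalized (ACTB/GAPDH/POLR2A). Bidirectional curve fit vs DMSO.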

Read-out in test [6]: Peroxisomal acyl-coenzyme A oxidase 1 (ACOX1) gene, ACOX1 (gene 51)
As to the kind of experiment: LTEA_HepaRG_ACOX1: Life Technologies and Expression Analysis (LTEA) Assay for Peroxisomal acyl-coenzyme A oxidase 1 (ACOX1) gene using HepaRG (AID 2283467). The method, boiled down: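 Measured by qRT-PCR against three housekeeping genes: ACOX1 transcript change in human HepaRG cells after 48 h dosing. Concentrations ran up to 100 uM in half-log steps. Curves were fitted bidirectionally relative to 0.5% DMSO.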

Read-out in test [7]: Alkaline Phosphatase, Placental (ALPP) gene, ALPP (gene 250)
As to the kind of experiment: LTEA_HepaRG_ALPP: Life Technologies and Expression Analysis (LTEA) Assay for Alkaline Phosphatase, Placental (ALPP) gene using HepaRG (AID 2283468).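 For AC50: differentiated human HepaRG liver cells in serum-free induction medium.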 In short, it runs like this: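 ALPP transcript level, measured by qRT-PCR and normalized to three housekeeping genes (ACTB, GAPDH, POLR2A), after 48 h dosing of differentiated HepaRG in serum-free induction medium. Top concentration 100 uM with half-log dilutions (8 points, 0.5% DMSO, duplicates); bidirectional fitting relative to DMSO.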

Read-out in test [8]: Bcl-2 (BAD) gene, BAD (gene 572)
As to the kind of experiment: LTEA_HepaRG_BAD: Life Technologies and Expression Analysis (LTEA) Assay for Bcl-2 (BAD) gene using HepaRG (AID 2283469). In short, it runs like this: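 BAD transcript change, measured by qRT-PCR against three housekeeping genes and fitted in both directions relative to 0.5% DMSO, after 48 h chemical treatment of human HepaRG liver cells at concentrations up to 100 uM.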

Read-out in test [9]: Bcl-2 (BAX) gene, BAX (gene 581)
As to the kind of experiment: LTEA_HepaRG_BAX: Life Technologies and Expression Analysis (LTEA) Assay for Bcl-2 (BAX) gene using HepaRG (AID 2283470). The method, boiled down:
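Concentration-response endpoint fitted in both directions relative to 0.5% DMSO vehicle. Human HepaRG cultures receive test chemicals for 48 h at up to 100 uM; BAX mRNA is quantified by qRT-PCR against housekeeping genes.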

Read-out in test [10]: adenosine kinase (ADK) gene, ADK (gene 132)
As to the kind of experiment: LTEA_HepaRG_ADK: Life Technologies and Expression Analysis (LTEA) Assay for adenosine kinase (ADK) gene using HepaRG (AID 2283471). The method, boiled down:
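Differentiated HepaRG cells dosed 48 h in serum-free induction medium, 0.5% DMSO vehicle, eight half-log concentrations from 100 uM, in duplicate. ADK mRNA by TaqMan qRT-PCR normalised to ACTB, GAPDH, POLR2A; bidirectional fit versus DMSO.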

Read-out in test [11]: Alpha-fetoprotein (AFP) gene, AFP (gene 174)
As to the kind of experiment: LTEA_HepaRG_AFP: Life Technologies and Expression Analysis (LTEA) Assay for Alpha-fetoprotein (AFP) gene using HepaRG (AID 2283472). The method, boiled down:
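After a 48 h plating period, cells are moved to serum-free induction medium and dosed in duplicate (100 uM maximum, half-log dilutions, 0.5% DMSO) for another 48 h. Total RNA goes to TaqMan qRT-PCR; AFP signal is housekeeping-normalized.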

Read-out in another test: BCL2L11 (gene 10018)
As to the kind of experiment: LTEA_HepaRG_BCL2L11: Life Technologies and Expression Analysis (LTEA) Assay for Bcl-2 (BCL2L11) gene using HepaRG (AID 2283473). In short, it runs like this:
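BCL2L11 transcript levels are measured by Fluidigm qRT-PCR, normalized to three housekeeping genes. HepaRG cultures were plated 48 h, then treated 48 h with test chemical (top 100 uM, half-log, 0.5% DMSO vehicle); curves were fitted bidirectionally against DMSO.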

Read-out in test [12]: Apolipoprotein A-V (APOA5) gene, APOA5 (gene 116519)
As to the kind of experiment: LTEA_HepaRG_APOA5: Life Technologies and Expression Analysis (LTEA) Assay for Apolipoprotein A-V (APOA5) gene using HepaRG (AID 2283474). The method, boiled down:
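APOA5 transcript levels were quantified by qRT-PCR, normalized to three housekeeping genes, after 48 h chemical treatment of HepaRG cells (8 points, 100 uM maximum, half-log steps, 0.5% DMSO). Curves fitted in both directions against vehicle.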

Read-out in test [13]: Apoptosis regulator Bcl-2 (Homo sapiens) (UniProt P10415)
As to the kind of experiment: LTEA_HepaRG_BCL2: Life Technologies and Expression Analysis (LTEA) Assay for Bcl-2 gene using HepaRG (AID 2283475). In short, it runs like this: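 Expression change of BCL2 mRNA in HepaRG after 48 h dosing, quantified by TaqMan qRT-PCR against three endogenous controls. Concentration-response used eight points up to 100 uM, vehicle 0.5% DMSO.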

Read-out in test [14]: Bcl-2 (BID) gene, BID (gene 637)
As to the kind of experiment: LTEA_HepaRG_BID: Life Technologies and Expression Analysis (LTEA) Assay for Bcl-2 (BID) gene using HepaRG (AID 2283476). In short, it runs like this:
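Gain or loss of BID expression is fitted relative to 0.5% DMSO vehicle. Human HepaRG liver cells received a 48 h chemical exposure over an eight-point concentration range.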

Read-out in another test: Caspase-3 (Homo sapiens) (UniProt P42574)
As to the kind of experiment: LTEA_HepaRG_CASP3: Life Technologies and Expression Analysis (LTEA) Assay for cysteine-aspartic acid protease (CASP3) using HepaRG (AID 2283477). In short, it runs like this: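 Expression of CASP3 was quantified by TaqMan qRT-PCR against three housekeeping genes (ACTB, GAPDH, POLR2A), bidirectionally versus 0.5% DMSO. HepaRG cultures received compounds in duplicate, top 100 uM with half-log steps, for 48 h in serum-free induction medium.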

Read-out in test [15]: Cytochrome P450 (CYP24A1), CYP24A1 (gene 1591)
As to the kind of experiment: LTEA_HepaRG_CYP24A1: Life Technologies and Expression Analysis (LTEA) Assay for Cytochrome P450 (CYP24A1) using HepaRG (AID 2283478). In short, it runs like this:
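mRNA of CYP24A1 quantified by TaqMan qRT-PCR (ACTB/GAPDH/POLR2A normalization) after 48 h chemical exposure of HepaRG cells, top concentration 100 uM, half-log steps, 0.5% DMSO vehicle, duplicates. Curves fitted bidirectionally against DMSO baseline.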

Read-out in test [16]: Cytochrome P450 (CYP1A2), CYP1A2 (gene 1544)
As to the kind of experiment: LTEA_HepaRG_CYP1A2: Life Technologies and Expression Analysis (LTEA) Assay for Cytochrome P450 (CYP1A2) using HepaRG (AID 2283479). In short, it runs like this: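 CYP1A2 transcript measured by TaqMan qRT-PCR against three housekeeping genes after 48-hour chemical exposure of HepaRG cells. Eight-point half-log series topping at 100 uM in 0.5% DMSO, duplicates; gain or loss fitted relative to vehicle.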

Read-out in test [17]: Cytochrome P450 (CYP2B6), CYP2B6 (gene 1555)
As to the kind of experiment: LTEA_HepaRG_CYP2B6: Life Technologies and Expression Analysis (LTEA) Assay for Cytochrome P450 (CYP2B6) using HepaRG (AID 2283481). In short, it runs like this:
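CYP2B6 transcript level quantified by qRT-PCR against three housekeeping genes, fitted bidirectionally relative to DMSO. HepaRG cultures received chemicals for 48 h, 8-point half-log series from 100 uM in 0.5% DMSO, duplicate wells, serum-free induction medium.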

Read-out in test [18]: cysteine-aspartic acid protease (CASP8), CASP8 (gene 841)
As to the kind of experiment: LTEA_HepaRG_CASP8: Life Technologies and Expression Analysis (LTEA) Assay for cysteine-aspartic acid protease (CASP8) using HepaRG (AID 2283480). The method, boiled down: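 HepaRG, 48 h exposure, duplicate wells; 8 conc, half-log from 100 uM, 0.5% DMSO. Serum-free induction medium. CASP8 mRNA by TaqMan qRT-PCR, norm. ACTB/GAPDH/POLR2A; gain/loss fitted vs DMSO.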

Sequence of Apoptosis regulator Bcl-2 (Homo sapiens) (P10415 whole entry, looked up): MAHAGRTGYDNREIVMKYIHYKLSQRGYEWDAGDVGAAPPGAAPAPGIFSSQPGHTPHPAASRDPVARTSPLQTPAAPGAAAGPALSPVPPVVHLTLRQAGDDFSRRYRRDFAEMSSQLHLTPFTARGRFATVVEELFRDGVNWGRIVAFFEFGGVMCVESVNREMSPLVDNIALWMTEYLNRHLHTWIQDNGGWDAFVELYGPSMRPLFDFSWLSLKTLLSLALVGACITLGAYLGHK
Sequence of Caspase-3 (Homo sapiens) (P42574 whole entry, looked up): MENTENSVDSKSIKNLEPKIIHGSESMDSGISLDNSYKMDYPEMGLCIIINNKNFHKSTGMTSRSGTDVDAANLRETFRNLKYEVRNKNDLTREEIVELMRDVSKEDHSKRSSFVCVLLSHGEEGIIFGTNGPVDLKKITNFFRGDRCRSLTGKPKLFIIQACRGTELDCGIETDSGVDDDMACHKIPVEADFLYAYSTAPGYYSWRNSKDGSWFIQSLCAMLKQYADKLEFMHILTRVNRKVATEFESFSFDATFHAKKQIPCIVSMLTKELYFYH
Sequence of Broad substrate specificity ATP-binding cassette transporter ABCG2 (Homo sapiens) (Q9UNQ0 whole entry, looked up): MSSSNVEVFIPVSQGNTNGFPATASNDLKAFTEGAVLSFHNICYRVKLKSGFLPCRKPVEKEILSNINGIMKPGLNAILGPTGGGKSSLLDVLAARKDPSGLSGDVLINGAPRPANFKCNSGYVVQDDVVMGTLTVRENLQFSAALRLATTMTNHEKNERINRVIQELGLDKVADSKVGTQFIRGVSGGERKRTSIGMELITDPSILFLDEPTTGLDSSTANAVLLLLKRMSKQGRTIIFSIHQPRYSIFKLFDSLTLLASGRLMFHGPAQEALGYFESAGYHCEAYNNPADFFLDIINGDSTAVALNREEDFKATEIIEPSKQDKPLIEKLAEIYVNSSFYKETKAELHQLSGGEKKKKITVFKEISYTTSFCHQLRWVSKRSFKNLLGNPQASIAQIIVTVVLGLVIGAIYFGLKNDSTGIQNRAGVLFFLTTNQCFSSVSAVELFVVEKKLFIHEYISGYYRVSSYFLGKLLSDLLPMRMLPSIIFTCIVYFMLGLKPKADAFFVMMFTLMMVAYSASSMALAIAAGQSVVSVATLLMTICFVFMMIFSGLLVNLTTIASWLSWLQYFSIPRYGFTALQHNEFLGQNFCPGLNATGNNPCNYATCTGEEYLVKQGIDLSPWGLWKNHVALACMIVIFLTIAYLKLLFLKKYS

Take `CC(C)N(C(=O)SCC(Cl)=C(Cl)Cl)C(C)C`: the outcome in test [1], in test [2], in test [3], in test [4], in test [5] and in test [6] was inactive. Further, the outcome (in [7]; in [8]; in test [9]; in test [10]; in [11]; with BCL2L11 (gene 10018)) was inactive. Besides, the compound was called inactive (in [12]; in test [13]; in test [14]; in the test with Caspase-3 (Homo sapiens); in test [15]; in test [17]). Moreover, in [16], the AC50 was 73.5 µM (active).
On to `CCC(=NOC/C=C/Cl)C1=C(O)CC(C2CCOCC2)CC1=O` (configuration not stated), for which the call in test [1], in [2], in test [3], in test [4], in test [5] and in test [6] was inactive. The compound was classed as inactive (in [7]; in test [8]; in [9]; in [10]; in [11]; with BCL2L11 (gene 10018)). Moreover, the compound was called inactive (in test [12]; in [13]; in test [14]; with Caspase-3 (Homo sapiens); in test [15]; in test [16]). Moreover, the compound was called inactive in [18] and in [17].
`CSC1=N[C@@](C)(c2ccccc2)C(=O)N1Nc1ccccc1`: the concentration at half-maximal activity (AC50) in test [1] is 23.2 µM (active); in [2], 31.4 µM (active); in test [3], 83.6 µM (active); in [4], 13.2 µM (active); in [6], 27.3 µM (active); in test [7], 13.3 µM (active). Moreover, the AC50 is 35.2 µM (active) in [11]; 12.6 µM (active) with BCL2L11 (gene 10018); 33.8 µM (active) in test [12]; 30.2 µM (active) in test [13]; 25.4 µM (active) in [16]; 30.8 µM (active) in test [17]. The result (in [5]; in test [9]; in test [10]; in [14]; with Caspase-3 (Homo sapiens); in test [15]) was inactive.
